Data on 23 compounds can be found in PubChem BioAssay (EPA / NIEHS).

Inconclusive results are not listed. Active and inactive are the calls of the source. How the source made its calls, unless noted: active means hit-call score of the fitted dose curve at least 0.9, where 1 is the maximum; inactive means score below 0.9.

Assay [1] is described as follows: CCTE_Shafer_MEA_acute_spike_number: CCTE's Neural Acute Assay for Total Number of Spikes, Shafer Lab (AID 2284008).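 On AC50: curve fitted for decrease in spike count so AC50 reflects inhibitors.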 In a few lines:
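Cortical neurons from rat, matured to DIV 13 or 15 on microelectrode arrays, are recorded at 37 C before and during 40-min exposure to 0.03-40 uM compound. Wells need >/= 10 active electrodes.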

Assay [2] in a line: CCTE_Shafer_MEA_acute_firing_rate_mean: CCTE's Neural Acute Assay for Mean Firing Rate, Shafer Lab (AID 2284009).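 Further: analyzed for loss of signal so actives lower firing rate relative to DMSO.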 In a few lines: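 Rat cortical neuron cultures matured to DIV 13 or 15, equilibrated 20 min at 37 C, then recorded 40 min for baseline. Compound (0.03-40 uM) added and a further 40 min recorded; percent change in mean firing rate calculated per well.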
Assay [3] can be described thus: CCTE_Harrill_HTTr_Viability_MCF7: CCTE's 6-hour Cell Viability Assessment for the High-Throughput Transcriptomics (HTTr) Platform, in MCF-7 cells cultured in DMEM + 10% fetal bovine serum, Harrill Lab (AID 2284010). In a few lines:
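PI exclusion, high-content imaging; 8-pt dilution series, 6 h exposure; bidirectional fit vs DMSO (neg. ctrl/baseline); gain of signal = loss of membrane integrity.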

The nature of assay [4]: CCTE_Harrill_HTTr_Apoptosis_MCF7: CCTE's 6-hour Apoptosis Assessment for the High-Throughput Transcriptomics (HTTr) Platform, in MCF-7 cells cultured in DMEM + 10% fetal bovine serum, Harrill Lab (AID 2284011). The gist of the method:
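Cells are dosed with test chemicals at eight concentrations and imaged 6 hours later for caspase-3/7 activity using a green fluorogenic detection reagent. Activity is fitted in both directions against DMSO controls.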

Assay [5] can be described thus: CCTE_Shafer_MEA_acute_burst_number: CCTE's Neural Acute Assay for Single-Electrode Bursts, Shafer Lab (AID 2284013). In a few lines: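 Percent change in single-electrode burst number per well, from 40-min recordings taken before and after adding compound (0.03-40 uM) to primary rat cortical neurons on MEA plates at DIV 13 or 15, 37 C.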
A short description of assay [6]: CCTE_Shafer_MEA_acute_burst_duration_mean: CCTE's Neural Acute Assay for Mean Burst Duration, Shafer Lab (AID 2284014).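 Further: hits are decreases in mean burst duration relative to DMSO controls.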 In a few lines:
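Rat cortical cultures, DIV 13/15; 40 min baseline, then 40 min with compound (0.03-40 uM), 37 C. Spikes: 300-5000 Hz band-pass, 8x rms threshold. Read-out: % change in mean single-electrode burst duration, DMSO-referenced, loss direction.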

Assay [7] can be described thus: CCTE_Shafer_MEA_acute_per_burst_spike_number_mean: CCTE's Neural Acute Assay for Average Number of Spikes Per Burst, Shafer Lab (AID 2284015).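 Further: hits are decreases in mean spikes per burst versus baseline.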 The gist of the method:
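Percent change in mean spikes per single-electrode burst is compared between a 40 min baseline and a 40 min recording with compound (0.03-40 uM). Cultures were rat cortical neurons on MEA plates at DIV 13 or 15, recorded at 37 C, with DMSO as the negative control.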

Assay [8] can be described thus: CCTE_Shafer_MEA_acute_interburst_interval_mean: CCTE's Neural Acute Assay for Mean Interburst Interval, Shafer Lab (AID 2284016).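 Further: percent change of mean interburst interval versus each well's own pre-dose baseline; curves fitted for decrease in interburst interval relative to DMSO.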 The gist of the method:
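Percent change in mean single-electrode interburst interval was calculated per well from 40 min recordings before and after compound (0.03-40 uM). Recordings were made at 37 C on rat cortical cultures at DIV 13 or 15, with spikes detected at 8x rms threshold.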

Assay [9] can be described thus: CCTE_Shafer_MEA_acute_burst_percentage_mean: CCTE's Neural Acute Assay for Percentage of Spikes in a Burst, Shafer Lab (AID 2284017).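 On AC50: curve fitted for loss of signal so potency reflects decreased burst percentage.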 The gist of the method: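 Well-level mean burst percentage from a 40-min recording after compound (0.03-40 uM) expressed as percent change from a 40-min baseline at 37C. Cultures: primary rat cortical neurons on MEA, dosed on DIV 13 or 15; fitted downward relative to DMSO.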

A short description of assay [10]: CCTE_Harrill_HTTr_CellCount_MCF7: CCTE's Cell Proliferation Assessment for the High-Throughput Transcriptomics (HTTr) Platform, Harrill Lab (AID 2284012; active means hit-call score of the fitted dose curve at least 0.9, where 1 is the maximum;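 further: count of Hoechst-stained nuclei per well by high-content imaging in MCF-7 cells; cells exposed to compound for six hours; intended direction is loss of nuclei count meaning fewer cells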). In a few lines: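 Readout: Hoechst nuclear count by high-content imaging. MCF-7, 8-point dilution series, 6 h exposure. Bidirectional fit vs DMSO baseline.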
A short description of assay [11]: CCTE_Simmons_MITO_inhib_resp_rate: CCTE's HepG2 Seahorse XF Respirometric Screening Assay at Inhibited Respiratory State [full ETC block], Simmons Lab (AID 2284006). Conditions: actives raise or lower the signal. In a few lines: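 OCR read-out in the inhibited phase following rotenone/antimycin A, after compound and FCCP injections, in HepG2 cells. Seven concentrations (125 nM to 100 uM final), three biological replicates, 6-min cycles over 72 min; DMSO baseline.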

As for `CCCCCCCCCCCCO`, the call in assay [1], in [2], in [3], in [4], in [5] and in assay [6] was inactive. Besides, the compound was classed as inactive in assay [8]. The AC50 is 20 µM (active) in assay [7] and 25.5 µM (active) in [9].

For the compound `CO[C@H]1/C=C/O[C@@]2(C)Oc3c(C)c(O)c4c(O)c(c(/C=N/N5CCN(C)CC5)c(O)c4c3C2=O)NC(=O)/C(C)=C\C=C\[C@H](C)[C@H](O)[C@@H](C)[C@@H](O)[C@@H](C)[C@H](OC(C)=O)[C@@H]1C`, the call in assay [1], in assay [2], in assay [3], in [4], in assay [5] and in assay [6] was inactive. Further, the outcome in assay [8] and in assay [9] was inactive. Further, the AC50 in assay [7] is 12.5 µM (active).

`C[C@]12CC[C@@H]3c4ccc(O)cc4CC[C@H]3[C@@H]1CCC2=O`: the result in assay [3], in assay [4] and in assay [10] was inactive.

As for `CCCCCc1ccc(N)cc1`, the result in assay [3], in [4] and in assay [10] was inactive.

With `CC(O)CC(C)(C)O` (configuration not stated), the outcome in [1], in [2], in assay [3], in assay [4], in [10] and in assay [5] was inactive. Moreover, the result in assay [6], in assay [7], in assay [8] and in assay [9] was inactive.

Turning to `O=C1CCC(C2CCCCC2)CC1`, the compound was called inactive in [11], in [3], in [4] and in assay [10].

Take `O=C1c2ccccc2C(=O)N1CCc1noc(-c2ccc(CN3CCCCCC3)s2)n1`: the compound was called inactive in assay [11], in assay [3], in [4] and in [10].

On to `Cc1cn([C@H]2C[C@H](N=[N+]=[N-])[C@@H](CO)O2)c(=O)[nH]c1=O`, for which the call in [1], in [2], in assay [3], in [4], in [10] and in [5] was inactive. Also, the call in assay [6], in assay [7], in assay [8] and in [9] was inactive.

Turning to `O=C1O[C@H]([C@@H](O)CO)C(O)=C1O`, the compound was classed as inactive in assay [1], in assay [2], in assay [3], in [4], in [10] and in assay [5]. For the same compound, the outcome in assay [6], in assay [7], in [8] and in assay [9] was inactive.

`Cc1oc2c(NC(=O)c3c(Cl)cccc3Cl)cccc2c1C(C)(C)O`: the result in assay [3], in assay [4] and in [10] was inactive.

Consider `c1ccc(C[n+]2cccc3ccccc32)cc1`, for which the outcome in assay [3] and in assay [4] was inactive.

In the case of `COc1cccc([C@H](O)C2CCN(CCc3ccc(F)cc3)CC2)c1OC`, the AC50 was 2.87 µM (active) in [1], 2.87 µM (active) in [2] and 2.88 µM (active) in [5]. The outcome in assay [3], in assay [4], in assay [6], in assay [7], in assay [8] and in assay [9] was inactive.

Consider `CC1=CC(=O)/C(=C(/C)O)C(=O)O1`, for which the call in assay [1], in assay [2], in assay [5], in [6], in assay [7] and in assay [8] was inactive. The call in assay [9] was inactive.

Consider `CCCCCCCCOc1ccc(C(=O)c2ccccc2)c(O)c1`, for which the outcome in assay [3] and in assay [4] was inactive.

As to `Cc1ncc(CO)c(CO)c1O`, the result in assay [3], in assay [4] and in assay [10] was inactive.

For the compound `CN1C(=O)N(c2ccccc2Br)Cc2cnc(Nc3ccc4c(c3)OCC(CO)O4)nc21` (configuration not stated), the outcome in assay [11], in assay [3], in [4] and in assay [10] was inactive.

Consider `COc1ccc2cc(S(=O)(=O)N[C@H](CC(=O)N[C@H](Cc3ccc(CN4[C@H](C)CCC[C@@H]4C)cc3)C(=O)N(C)C(C)C)c3ccc4c(c3)OCO4)ccc2c1`, for which the result in [3], in assay [4] and in assay [10] was inactive.

On to `O=c1ccc2ccccc2o1`, for which the outcome in assay [3], in assay [4] and in assay [10] was inactive.

With `Clc1ccccc1C(c1ccccc1)(c1ccccc1)n1ccnc1`, the AC50 in assay [1] was 5.01 µM (active); in [2] it was 5.03 µM (active); in [5], 3.26 µM (active); in assay [7], 5.84 µM (active); in [9], 7.02 µM (active). The outcome in [3], in assay [4], in [6] and in assay [8] was inactive.

Take `Oc1ccccc1`: the outcome in [3], in assay [4] and in assay [10] was inactive.

With `CCCCOC(=O)CC(CC(=O)OCCCC)(OC(C)=O)C(=O)OCCCC`, the outcome in assay [3], in assay [4] and in [10] was inactive.

With `O=C(O)c1ccccc1-n1cc(C(=O)O)c(=O)c2cc(Nc3c(F)cc(F)cc3Cl)c(Cl)cc21`, the outcome in assay [1], in assay [2], in [3], in assay [4], in [10] and in assay [5] was inactive. Moreover, the call in assay [6], in [8] and in assay [9] was inactive. Also, the AC50 in assay [7] was 20 µM (active).

On to `O=C(O)Cc1cc(I)c(Oc2ccc(O)c(I)c2)c(I)c1`, for which the compound was classed as inactive in [11], in assay [3], in [4] and in assay [10].

A word on the AC50: it is the midpoint of the concentration-response curve, whichever way the signal moves.
